From PubChem
Peg3 promoter: Peg3 promoter-driven luciferase inhibitors, primary screen, cell-based, HeLa, luciferase luminescence; HeLa PEG-Prom luciferase reporter, overnight; AID 588405, 2011; inhibition, % at 20 µM; 1.7% of 360,000 active;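 active = inhibition of at least 50% at 20 µM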
MITF TRPM1 inh: inhibitors of MITF-dependent TRPM1 promoter reporter, primary screen, cell-based, SK-MEL-5, single point, luciferase; 0.83% of 330,000 active; inhibition, % at 12.5 µM; AID 488899, 2010; SK-MEL-5 TRPM1 promoter luciferase, 24 h;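 active = mean inhibition across replicates of 60% or more, whatever share of single replicates reaches that level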
EBV LMP1 NFkB: EBV LMP1-driven NF-kappaB luciferase reporter inhibitors, primary screen, cell-based, luminescence, single point; 0.69% of 350,000 active; AID 504558, 2011; LMP1-induced NF-kappaB luciferase reporter cells; inhibition, % at 12.5 µM; in the data active = inhibition above about 41%;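 also: 0% = neutral control wells and 100% = reference inhibitor control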
PAX8 reporter: inhibitors of PAX8-driven TPO luciferase reporter, primary screen, RMG-I cells, single concentration; SteadyGlo, 24 h; inhibition, % at 12.6 µM; 1.2% of 360,000 active;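 active = mean replicate inhibition at least 60% with every replicate also reaching 60%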;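 also: luciferase light reporting Pax8 driven TPO promoter activity; plate controls were median of neutral control wells for no effect and mitoxantrone controls for full effect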
HIF-2a inh: HIF-2a reporter inhibitors, primary screen, luminescence, 786-0 RCC cells | 786-0 RCC cells HIF-2a reporter, luciferase luminescence, overnight | inhibition, % at 18.8 µM | 0.72% of 360,000 active | AID 624352, 2012;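 active = inhibition of the luminescence signal of 40% or more relative to plate controls, in a single-dose primary screen at 18.75 µM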
Shn3 3UTR inh: reduction of Shn3 3'UTR firefly luciferase signal, primary screen, Schnurri-3 inhibitor project, cell-based, Clone20 osteoblasts, set 2; 0.52% of 360,000 active; AID 588674, 2011; Clone20 osteoblast Shn3 3'UTR firefly luciferase, 24 h; inhibition, % at 12.5 µM;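 active = mean inhibition of at least 75% with every replicate also reaching 75%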;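 also: 0% = median of neutral control wells and 100% = pilot-screen positive control compound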
The depositor's hits bear a star; ? = inconclusive; . = not tested or not shown. Rows were chosen to be rich in hits. Some 2.8% of all compounds tested hit in one or more screens of this group.

SMILES | Peg3 promoter | MITF TRPM1 inh | EBV LMP1 NFkB | PAX8 reporter | HIF-2a inh | Shn3 3UTR inh
CC1=C(CC(=O)O)c2cc(F)ccc2C1=Cc1ccc(S(C)(=O)=O)cc1 | 9 | 2 | 83* | 2 | 3 | -3
Cc1cc(NC(=O)CCS(=O)(=O)c2nc(-c3ccccc3)cc(C(F)(F)F)n2)no1 | 106* | 85* | -26 | . | 65* | 65
O=C(Nc1ccc(N2CCCCC2)cc1)c1ccccn1 | 91* | 82* | 75* | . | 93* | 76
C[C@H]1CN([C@@H](C)CO)C(=O)c2cc(NC(=O)Nc3cccc4ccccc34)ccc2O[C@@H]1CN(C)C(=O)Nc1cccc2ccccc12 | . | . | . | 15 | . | .
C[C@@H]1CCCCO[C@H](CN(C)Cc2ccc(Cl)c(Cl)c2)[C@@H](C)CN([C@H](C)CO)C(=O)c2cc(NC(=O)Nc3ccccc3)ccc2O1 | . | . | . | 9 | . | .
Cc1ccc(NC(=O)C(C)OC(=O)CCNS(=O)(=O)c2ccc(C)cc2)cc1 (stereo not given) | 2 | 4 | -9 | 70* | 6 | -14
Cc1ccc(C(=O)O/N=C(\N)c2ccccc2)c(Cl)c1 | 34 | 51 | 35 | 53 | 12 | 32
COc1cc(NC(=O)NCc2ccco2)ccc1-c1ccc(NC(=O)NCc2ccco2)cc1OC | 26 | ? | 1 | 67* | 30 | 83*
O=c1c(Cl)c2oc3ccccc3nc-2c2ccccc12 | -15 | 63* | -13 | . | -20 | 8
O=C(N/N=C/c1ccc(O)cc1)c1[nH]c2ccc(Br)cc2c1-c1ccccc1 | 32 | 63* | 15 | 96* | 18 | -9
C[C@H]1CN([C@@H](C)CO)C(=O)c2cc(NS(=O)(=O)c3ccc(Cl)cc3)ccc2O[C@H]1CN(C)Cc1ccc(Cl)c(Cl)c1 | . | . | . | 81* | . | .
N#Cc1c(NCCN)nc(-c2ccco2)c2c1CCCC2 | 9 | -3 | 78* | . | 11 | 10
CN(C)c1cc(Nc2ccc(O)cc2)c([N+](=O)[O-])c2nonc12 | -3 | -4 | -3 | -8 | 8 | 12
O=C(N[C@H]1C/C=C\C[C@@H](CC(=O)N(CCO)Cc2ccccc2)C(=O)NC[C@H](c2ccccc2)OC1=O)OCC1c2ccccc2-c2ccccc21 | 75* | . | -2 | 18 | 10 | -6
COc1ccc(NC(=O)c2noc3c2CCC3)cc1 | -122 | -41 | 6 | -50 | -61 | -32
O=C(Nc1ccccc1F)N1CCCCN2[C@H](C1)[C@H](c1ccc(C3=CCCCC3)cc1)[C@@H]2CO | . | . | . | -5 | . | .
Cc1cccc(S(=O)(=O)N2CC[C@@H]3[C@H](CO)Nc4ccc(C5=CCCCC5)cc4[C@@H]32)c1 | . | . | . | 83* | . | .
Nc1nc(Cl)nc2c1ncn2C1CC(O)C(CO)O1 (stereo not given) | 19 | 12 | 24 | 33 | 11 | 90*
COc1ccc(-c2cc(C(F)(F)F)nc(S(=O)(=O)CCCC(=O)Nc3cccc(O)c3)n2)cc1OC | 96* | . | . | 63* | -9 | -3
CN=c1sc(C(=O)Nc2ccccc2)c(C)n1C | -10 | 16 | 4 | -7 | -7 | -5
Cc1ccccc1CN(C)C[C@H]1OCc2cnnn2CCCC(=O)N([C@H](C)CO)C[C@@H]1C | . | . | . | -6 | . | .
COc1ccc(-c2nc(C)ncc2-c2ccccc2)c(O)c1 | 20 | 4 | 43* | -29 | 21 | 17
C[C@H](CO)N1C[C@H](C)[C@@H](CN(C)Cc2ccncc2)Oc2ccc(NS(=O)(=O)c3cn(C)cn3)cc2CC1=O | . | . | . | -4 | . | .
COc1ccc(NC(=O)N(C)C[C@@H]2Oc3ccc(NC(=O)CCN4CCOCC4)cc3CC(=O)N([C@@H](C)CO)C[C@@H]2C)cc1 | . | . | . | 8 | . | .
COC(=O)c1cc([N+](=O)[O-])c(-n2cncn2)c([N+](=O)[O-])c1 | 94* | 34 | 0 | 9 | 30 | -18
SMILES | Peg3 promoter | MITF TRPM1 inh | EBV LMP1 NFkB | PAX8 reporter | HIF-2a inh | Shn3 3UTR inh
COc1ccc(CN(C)C[C@H]2OCCCC[C@@H](C)Oc3ccc(NC(=O)Nc4ccc(C(F)(F)F)cc4)cc3C(=O)N([C@H](C)CO)C[C@H]2C)cc1 | . | . | . | 41 | . | .
COC(=O)C1=C(C)N(Cc2ccccc2)C(=NCc2cccc(Cl)c2)N[C@H]1c1cccc(F)c1 | 104* | 95* | 9 | . | 2 | 0
C=C(C(=O)c1ccccc1)C(C)C(=C)C(=O)c1ccccc1 | 104* | . | -48 | 98* | 91* | 62
COCCNC(=O)c1cccc(Nc2nc(-c3ccccc3)c3cc(Cl)ccc3n2)c1 | 53* | 20 | 18 | 7 | 2 | 0
O=C(Nc1ccc(Cl)cc1)N1C[C@@H]2[C@H](c3ccccc31)[C@H](CO)N2C(=O)c1cccnc1 | . | . | . | -32 | . | .
Cc1ccc(C(C)C)c(OCc2ccc(C(=O)N/N=C/c3ccc(O)cc3O)cc2)c1 | 32 | . | 17 | ? | 71* | 92*
Cc1ccc(S(=O)(=O)Nc2ccc3c(c2)C(=O)N([C@H](C)CO)C[C@@H](C)[C@H](CN(C)C(=O)Nc2ccc(F)cc2)OCCCC[C@@H](C)O3)cc1 | . | . | . | 61* | . | .
Cc1ccc(S(=O)(=O)Nc2ccccc2C(=O)Nc2nc(-c3ccc(F)cc3)cs2)cc1 | 41 | 44 | 21 | 77* | 9 | 75
CCCCNc1c(-c2cccc(-c3cc(C(C)=O)cs3)c2)nc2ccc(C)cn12 | 62* | 5 | 13 | 37 | -174 | 14
C[C@@H]1CN([C@H](C)CO)C(=O)c2cc(C#CC3(O)CCCC3)cnc2O[C@@H]1CN(C)C(=O)Cc1cccnc1 | . | . | . | -18 | . | .
CC=Cc1ccc2n(c1=O)C[C@H]1[C@H](CO)[C@@H](C(=O)N[C@H](C)c3ccccc3)[C@@H]2N1Cc1cncnc1 (mixture of isomers) | . | . | . | 9 | . | .
O=C(Nc1ccc(Cl)c(S(=O)(=O)N2CCOCC2)c1)c1cn2ccccc2n1 | -1 | -11 | -2 | -9 | -4 | -22
C[C@H](CO)N1C[C@H](C)[C@H](CN(C)C(=O)NC2CCCCC2)Oc2cc(C#Cc3cccc(F)c3)ccc2S1(=O)=O | . | . | . | 84* | . | .
CN(C)Cc1c(C(=O)N/N=C/c2ccc(OCc3ccc(F)cc3)cc2)nnn1-c1nonc1N | -37 | -23 | -12 | -9 | -7 | 4
O=Cc1cn(-c2ccccc2)nc1-c1ccc(F)cc1 | -89 | -37 | -14 | -54 | -217 | -33
COc1ccc(CN(C)C[C@H]2OCCCC[C@H](C)Oc3ccc(NC(=O)Nc4ccc5c(c4)OCO5)cc3C(=O)N([C@@H](C)CO)C[C@@H]2C)cc1 | . | . | . | -49 | . | .
